Molecules are shown by their SMILES. Records with an inconclusive call do not appear. Active and inactive are the calls of the source. Calls follow the shape of the dose curve; as a rule, active = well fitted inhibition curve with a large enough effect; inconclusive = small, poorly fitted or top-dose-only effect; inactive = flat fitted curve, though single readings scatter.
% is scaled to controls: 0 for no effect and ±100 for the full control effect; potency is read from the fitted curve at half-maximal effect.

The test system of this experiment is KB-3-1. Nature of the experiment: Cytotoxic Profiling of Annotated Libraries Using Quantitative High-Throughput Screening (AID 1296008). Also: nearly all actives have a fitted effect of over 60% in size. As to conditions: Five cell lines viability, CellTiter-Glo ATP luminescence, 48-72 h; max response: hits give low values. An outline of the steps:
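Cells exposed to compounds for 48 or 72 hr at 37 degrees Celsius. Viability read as ATP-coupled luminescence with CellTiter-Glo after 10 min at room temperature.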
Regarding `CO[C@H](C(=O)[C@@H](O)[C@@H](C)O)C1Cc2cc3cc(O[C@H]4C[C@@H](O[C@H]5C[C@@H](O)[C@H](O)[C@@H](C)O5)[C@@H](O)[C@@H](C)O4)c(C)c(O)c3c(O)c2C(=O)[C@H]1O[C@H]1C[C@@H](O[C@H]2C[C@@H](O[C@H]3C[C@](C)(O)[C@H](O)[C@@H](C)O3)[C@H](O)[C@@H](C)O2)[C@H](O)[C@@H](C)O1` (stereo not given in full), the Potency was 1.16 µM (active).

`CC(=O)Oc1cc(C)c(OC(C)=O)c2ccccc12`: the max response is 4.15% (inactive).

Regarding `CCCCCCCC/C=C\CCCCCCCC(=O)O`, the max response was 4.43% (inactive).

As for `O=S(=O)(O)O`, the max response was 5.37% (inactive).

Turning to `CO[C@H]1C[C@@H]2CC[C@@H](C)[C@@](O)(O2)C(=O)C(=O)N2CCCC[C@H]2C(=O)O[C@H]([C@H](C)C[C@@H]2CC[C@@H](OCCO)[C@H](OC)C2)CC(=O)[C@H](C)/C=C(\C)[C@@H](O)[C@@H](OC)C(=O)[C@H](C)C[C@H](C)/C=C/C=C/C=C/1C`, the max response is -27.1% (inactive).

With `CCCCCCCC(=O)O`, the max response is -16.7% (inactive).

On to `O=C(O)CCC(=O)C(=O)O`, for which the max response is -11.9% (inactive).

As for `CCCCC/C=C\C/C=C\CCCCCCCC(=O)O`, the max response is -13.1% (inactive).

Turning to `CCC(=O)NCCC1CCc2ccc3c(c21)CCO3` (stereo not given), the max response was -7.29% (inactive).

Take `C=CCSSSCC=C`: the max response is -7.72% (inactive).

These data come from PubChem BioAssay (NCATS).
